# Data from PubChem BioAssay (NCI).
# Compounds without any hit were thinned out: in the full panel of roughly 83,000, 20% have a hit.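 A percent growth of 40 corresponds to 60% growth inhibition; 0 means no net growth; -100 means all cells died. Active threshold: below 10.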 Unmarked numbers belong to inactive results. Calls of active or inactive are those of the source.
# Tests used:
# Test in all cases: NCI-60 one-dose screen, 48 h (100 = growth as untreated, 0 = no growth, -100 = all killed)
# Details in all cases: 10 µM unless noted
# DU-145 prostate = test system: DU-145 prostate
# K-562 leukemia = test system: K-562 leukemia
# MDA-MB-231 breast = test system: MDA-MB-231 breast
# RXF 393 renal = test system: RXF 393 renal
# SF-268 CNS = test system: SF-268 CNS
# SF-295 CNS = test system: SF-295 CNS
# SF-539 CNS = test system: SF-539 CNS
# UACC-257 melanoma = test system: UACC-257 melanoma
# M14 melanoma = test system: M14 melanoma
# HCT-15 colon = test system: HCT-15 colon
# HT29 colon = test system: HT29 colon
# SNB-75 CNS = test system: SNB-75 CNS
# SNB-19 CNS = test system: SNB-19 CNS
# U251 CNS = test system: U251 CNS
# PC-3 prostate = test system: PC-3 prostate
# SK-MEL-5 melanoma = test system: SK-MEL-5 melanoma
# UACC-62 melanoma = test system: UACC-62 melanoma
# LOX IMVI melanoma = test system: LOX IMVI melanoma
# SK-MEL-28 melanoma = test system: SK-MEL-28 melanoma
# MALME-3M melanoma = test system: MALME-3M melanoma
SMILES,growth (DU-145 prostate),growth (K-562 leukemia),growth (MDA-MB-231 breast),growth (RXF 393 renal),growth (SF-268 CNS),growth (SF-295 CNS),growth (SF-539 CNS),growth (UACC-257 melanoma),growth (M14 melanoma),growth (HCT-15 colon),growth (HT29 colon),growth (SNB-75 CNS),growth (SNB-19 CNS),growth (U251 CNS),growth (PC-3 prostate),growth (SK-MEL-5 melanoma),growth (UACC-62 melanoma),growth (LOX IMVI melanoma),growth (SK-MEL-28 melanoma),growth (MALME-3M melanoma) [%]
Nc1nc(N)c2c(n1)NC(c1ccc(C(F)(F)F)cc1)CC(c1ccc(Nc3nc(NCCO)nc(N4CCOCC4)n3)cc1)=N2 (stereo not given),79.2%,17.9%,80.8%,67.9%,63.6%,73.2%,75.3%,80.2%,71.7%,37.2%,50.4%,66%,84%,45.6%,49.2%,64.6%,82.2%,49.7%,81.7%,–
Cc1ccc2sc3c(c2c1)OC(N)=C(C#N)C3c1ccc(Cl)cc1 (stereo not given),76.8%,–,65.2%,50.6%,89.3%,74%,70.8%,89.8%,64.5%,30.3%,67.3%,81.6%,89.9%,96.3%,71.1%,–,45.7%,86.9%,75.2%,71.5
NC(N)=Nc1ccc(Oc2cccc(Nc3cccc(C(F)(F)F)c3)c2)cn1,-10.7% (active),-47.3% (active),12%,2.79% (active),49.3%,-86.1% (active),70.8%,25.8%,5.01% (active),-64.9% (active),14.6%,33.5%,1.17% (active),-62.7% (active),-74.8% (active),31.4%,-16.2% (active),-90.3% (active),31.5%,–
CNC1CCc2c(sc(NC(=O)c3ccc(C(C)(C)C)cc3)c2C(N)=O)C1 (stereo not given),44.7%,-10% (active),56.8%,59.5%,79%,-70.9% (active),75.8%,56.2%,52.8%,4.54% (active),-0.193% (active),78.8%,55.6%,–,40%,83.6%,60.5%,-88.1% (active),63.2%,–
COc1cc(OC)cc(C(=O)Nc2sc3c(c2C(N)=O)CCC(=O)C3)c1,99.4%,–,52.4%,85.1%,30.7%,65.3%,16.6%,53.2%,22.9%,10.9%,39.6%,47.9%,25.1%,10.3%,8.96% (active),63.1%,20.4%,22.1%,48%,–
NC(N)=Nc1ccc(Oc2cccc(Nc3ccc(Cl)c(C(F)(F)F)c3)c2)cc1,47.8%,5.61% (active),6.88% (active),50%,32.8%,4.34% (active),80.9%,27.6%,41.1%,79.5%,49%,47.4%,24.8%,-27.6% (active),28.3%,43.9%,40.1%,-62.4% (active),67.7%,–
Cc1nn(-c2ccccc2)c2ncnc(N/N=C/c3cccc(O)c3)c12,67.9%,13.4%,70.8%,16.6%,55.9%,46.5%,50.4%,62.8%,28.6%,22.8%,81%,33.2%,49%,40.8%,42.6%,30.5%,32.7%,29%,54.2%,–
NC(N)=Nc1ccc(Oc2cccc(Nc3ccc(Cl)c(C(F)(F)F)c3)c2)cn1,-93.4% (active),-43.5% (active),-58.1% (active),-3.9% (active),17.7%,-84.7% (active),15.9%,-26.1% (active),-62.4% (active),-63.5% (active),-39.2% (active),20.3%,-77% (active),-82.2% (active),-89.4% (active),26.7%,-78.3% (active),-83.8% (active),-28.6% (active),–
CCO/C=N/C1=C(C#N)C(c2ccc(Cl)cc2)c2sc3c(C)cccc3c2O1 (stereo not given),19.2%,7.31% (active),24.4%,-27.6% (active),51.1%,-19.3% (active),-11.5% (active),76.2%,1.8% (active),12.5%,4.77% (active),-5.08% (active),18.4%,20.7%,12%,30.7%,9.19% (active),22.1%,60.5%,–
N#Cc1ccccc1Cn1c2nc(=N)c3ccccc3c-2nc2ccccc21,60.3%,–,41.8%,54.3%,74.3%,52%,82.6%,41.8%,70%,41.5%,15.4%,93.8%,65.8%,70.4%,56.8%,32.5%,56.5%,51.1%,90.2%,–
COc1cccc(C(=O)Nc2cccc(C#Cc3cccc4[nH]nc(N)c34)c2)c1,70.8%,–,38.6%,-19.5% (active),53%,54.9%,36.1%,82.8%,32.6%,28.9%,37.5%,3.74% (active),98.5%,68%,32.7%,–,57.6%,37%,67.7%,79.4
CCO/C=N/C1=C(C#N)C(c2ccc(OC)cc2)c2sc3c(CC)cccc3c2O1 (stereo not given),17.6%,14.5%,31.7%,-21% (active),61.5%,3.52% (active),4.01% (active),73.8%,16.1%,22.4%,13.1%,-0.25% (active),37.8%,27.3%,26.9%,17.6%,27.6%,26%,67.2%,–
FC(F)(F)c1cc(Nc2cccc(Oc3ccc(NC4=NCCN4)nc3)c2)ccc1Cl,-19.3% (active),-19% (active),9.73% (active),18.1%,34.8%,-78.5% (active),51.6%,27%,-50.7% (active),-71.4% (active),4.39% (active),10.7%,9.09% (active),-7.18% (active),-36.5% (active),4.94% (active),-45.5% (active),–,29.4%,–
CCO/C=N/C1=C(C#N)C(c2ccc(Cl)cc2)c2sc3c(CC)cccc3c2O1 (stereo not given),13.6%,11.4%,37.2%,-27.7% (active),58.3%,-12.1% (active),-3.86% (active),70.3%,8.6% (active),23.3%,10.7%,-5.34% (active),24.1%,20%,16.5%,20.5%,15.8%,29.9%,61.2%,–
C=CCn1c(SCC(=O)Nc2ccc(C(=O)/C=C/c3cccc([N+](=O)[O-])c3)cc2)nnc1-c1c[nH]c2ccccc12,97%,–,85.2%,–,84%,91%,96.4%,103%,–,91.7%,98.4%,97%,89.4%,94.4%,77.8%,59.5%,66.9%,31.1%,95.4%,86.6
O=C(CN1CCN(c2cc(=O)n(-c3ccccc3)c3ccccc23)CC1)Nc1cccc(C(F)(F)F)c1,64.7%,23.4%,68.7%,62.2%,66.2%,59%,71.5%,38.8%,60.5%,48.5%,70.8%,65.5%,70.9%,71.6%,42.1%,14.4%,57.2%,66.1%,75.1%,–
COc1cc2nc(Cl)nc(Nc3cccc(C4=Nc5c(N)nc(N)nc5NC(c5ccc(F)cc5)C4)c3)c2cc1OC (stereo not given),79.4%,–,76.4%,51.1%,77.4%,2.02% (active),88.6%,92.1%,86.8%,0.163% (active),9.87% (active),85.9%,31.7%,–,59.9%,67.1%,93%,-53.6% (active),94.6%,–
CCO/C=N/C1=C(C#N)C(c2ccc(F)cc2)c2sc3c(CC)cccc3c2O1 (stereo not given),19.3%,8.58% (active),29.7%,-20.6% (active),47.5%,-6.92% (active),-12.7% (active),69.5%,8.85% (active),12.6%,10.1%,3.71% (active),21.4%,21.4%,13.6%,26.6%,16.1%,14.7%,61%,–
C#CCOC(=O)[C@@H]1CCCN1CC#C,92%,76.8%,84.6%,81.7%,76.9%,102%,90.2%,97.3%,98.4%,85.7%,82.4%,77.8%,86.9%,81.4%,51.2%,90.2%,92.8%,77.7%,107%,–
Cc1ccc(S(=O)(=O)N(CC[C@@H]2C[C@H]2c2cc3ccccc3o2)S(=O)(=O)c2ccc(C)cc2)cc1,98.7%,83.1%,83.6%,103%,98.1%,101%,101%,84.9%,99%,94.5%,94%,89%,94.6%,92.5%,87%,96.1%,69.1%,95.1%,93.5%,–
COc1cc(OC)c(S(N)(=O)=O)cc1C(C)=O,108%,–,101%,121%,104%,100%,101%,102%,109%,103%,103%,130%,101%,–,94.9%,–,100%,105%,107%,109
CC(=O)N(C)C1CCc2c(sc(NC(=O)c3ccc(C(C)(C)C)cc3)c2C(N)=O)C1 (stereo not given),58.9%,62.3%,75.5%,96.2%,99%,43.8%,79.7%,86.9%,75.5%,57.1%,77.7%,39.2%,74.7%,51.8%,45.9%,91.7%,85.7%,29.5%,80%,–
COc1ccccc1-n1cc(C#N)c(N)c1C(=O)c1ccc(Br)cc1,97.3%,20.1%,79.8%,85.8%,89%,45.5%,82.7%,72.5%,42.3%,35.1%,44.6%,74.5%,71.1%,66.8%,63.4%,77.4%,45.2%,–,69%,–
C#C[C@]1(O)CC[C@H]2[C@@H]3CC=C4c5sc(-c6cccc(O)c6)nc5CC[C@]4(C)[C@H]3CC[C@@]21C,2.17% (active),-5.49% (active),-40.8% (active),-68.5% (active),-15.4% (active),-64.7% (active),-68.9% (active),-42.6% (active),-41.1% (active),-25.2% (active),-13.7% (active),-52.7% (active),-19.8% (active),-47.6% (active),-54.7% (active),-77.1% (active),-61.3% (active),-62.4% (active),-68.8% (active),–
COc1cc2nc(Cl)nc(Nc3cccc(C4=Nc5c(N)nc(N)nc5NC(c5ccc6c(c5)OCO6)C4)c3)c2cc1OC (stereo not given),81.4%,4.53% (active),79.9%,56.1%,75.6%,37.7%,86.5%,105%,89.7%,33.2%,68.9%,82.2%,78.4%,8.17% (active),63.6%,72.1%,94.8%,52.6%,106%,–
COc1cc2nc(Cl)nc(Nc3cccc(C4=Nc5c(N)nc(N)nc5NC(c5ccc(Br)cc5)C4)c3)c2cc1OC (stereo not given),90%,–,92.9%,77.2%,84.4%,32%,93.2%,105%,84.1%,7.34% (active),19.8%,84.3%,28.7%,-46.5% (active),64.7%,75.5%,107%,27.6%,99.1%,–
